SENP8 block-1: SENP8 protease inhibitors, primary screen, biochemical, luminescence; inhibition, % at 10 µM; actives 1.2% (n = 330,000); Sentrin-specific protease 8 (Homo sapiens), Q96LD8; purified SENP8, Z-RLRGG-aminoluciferin cleavage; in the data active means inhibition above about 50%
Target sequence (Q96LD8 whole entry, looked up): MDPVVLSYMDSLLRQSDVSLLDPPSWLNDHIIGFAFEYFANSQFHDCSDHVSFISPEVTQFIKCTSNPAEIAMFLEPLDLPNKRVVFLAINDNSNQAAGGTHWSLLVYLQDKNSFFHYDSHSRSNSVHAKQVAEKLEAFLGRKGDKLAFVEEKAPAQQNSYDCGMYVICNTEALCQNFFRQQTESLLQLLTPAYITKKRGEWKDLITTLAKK
Platelet DG rel: inhibitors of platelet dense granule secretion, primary screen, cell-based, MLPCN, human platelets. human platelet-rich plasma, SFLLRN dense granule ATP release, luminescence. actives 0.22% (n = 300,000). inhibition, %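 (compounds screened at 7.5 µM in platelet-rich plasma)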. AID 1663, 2009;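 active means mean replicate score, as percent of positive control, at or above 50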
SENP6 inh: SENP6 protease inhibitors, primary screen, biochemical, luminescence, uHTS; Sentrin-specific protease 6 (Homo sapiens), Q9GZR1; Recombinant SENP6 catalytic domain, aminoluciferin luminescence; inhibition, % at 10 µM; actives 1.8% (n = 330,000);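 active means inhibition above about 50% at the single tested dose, limit read from the data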;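 further: plate controls were DMSO wells with enzyme for no effect and DMSO wells lacking enzyme for full effect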
SENP7 block: SENP7 protease inhibitors, primary screen, biochemical, luminescence, uHTS; actives 1.5% (n = 330,000); AID 434973, 2010; inhibition, % at 5 µM; recombinant SENP7, Z-RLRGG-aminoluciferin luminescence, 40 min; Sentrin-specific protease 7 (Homo sapiens), Q9BQF6;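 active means inhibition above about 50% at the single test dose, limit read from the data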;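 further: plate controls were DMSO with enzyme for no effect and no enzyme buffer wells for full effect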
Target sequence (Q9BQF6 706-1050 limits assumed): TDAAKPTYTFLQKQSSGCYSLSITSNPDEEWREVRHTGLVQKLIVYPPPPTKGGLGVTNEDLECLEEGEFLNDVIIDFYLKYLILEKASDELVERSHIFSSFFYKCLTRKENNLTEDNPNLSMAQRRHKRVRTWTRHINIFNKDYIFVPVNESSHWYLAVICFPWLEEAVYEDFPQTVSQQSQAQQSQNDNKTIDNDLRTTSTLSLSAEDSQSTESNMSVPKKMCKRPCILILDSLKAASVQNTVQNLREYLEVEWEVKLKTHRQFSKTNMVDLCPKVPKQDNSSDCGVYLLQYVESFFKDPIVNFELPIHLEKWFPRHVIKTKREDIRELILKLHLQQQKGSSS
SENP8 block-2: human SENP8 protease inhibitors, primary screen, biochemical, fluorescence, Nedd8 protein substrate, uHTS. recombinant SENP8. inhibition, % at 20 µM. actives 0.64% (n = 360,000). AID 602440, 2012; in the data active means inhibition mostly above about 40%, no sharp cut-off; inactive means mostly below about 27%
* hit, by the source's call; i = inactive; x = not tested or not shown. An excerpt weighted towards active compounds, which were near 2.4% of everything screened.

SMILES	SENP8 block-1	Platelet DG rel	SENP6 inh	SENP7 block	SENP8 block-2
Cc1ccc(C(=O)CCC(=O)OC(C)C(=O)NC2CCCCC2C)cc1 (configuration not stated)	-9	x	-11	0	8
CC(=O)Nc1ccc(NS(=O)(=O)c2ccccc2)c2ccccc12	-2	-4	-1	5	19
CC(C)c1ccc(OCc2ccc(C(=O)O)o2)cc1	87*	2	95*	77*	-21
O=C(OCC(=O)c1ccc[nH]1)c1ccc([N+](=O)[O-])cc1	-13	x	5	2	19
COc1cccc(C(=O)Nc2cccc3ccccc23)c1OC	-10	-2	0	-1	3
c1ccc(CNc2c(C3CCNCC3)nc3scc(-c4ccccc4)n23)cc1	x	x	x	x	7
O=C(CCN1CCN(c2ccccc2)CC1)N/N=C/c1ccc(O)c(O)c1O	x	5	x	x	62*
CC1=NN(c2nc(-c3ccc(C)cc3)cs2)C(=O)C1N=Nc1ccccc1O (configuration not stated)	3	4	15	3	28
COc1c2c(c(OC)c3ccccc13)[C@]1(OC2)O[C@H](CCO)C[C@H](O)[C@H]1O	x	x	x	x	-11
Cc1ccccc1N1C(=O)CC(N(O)c2ccccc2)C1=O (configuration not stated)	0	4	-3	0	13
CSc1cccc(NC(=O)c2ccccn2)c1	41	3	55*	52*	x
COC(CN(C)S(=O)(=O)c1cc2c3c(c1)CCC(=O)N3CCC2)OC	10	-9	-6	5	8
COc1cc(OC)c(C2CC(=O)N3CN(C)CSC3=C2C#N)cc1OC (configuration not stated)	0	-1	-4	4	79*
O=C(O)c1cc(-c2ccc3c(c2)OCCO3)n[nH]1	-2	-3	12	0	-1
Cc1ccc(C(=O)OCc2nnc(-c3ccccc3)o2)s1	-4	-5	-2	1	13
COc1ccc(/C=C(\NC(=O)c2ccc(C)cc2)C(=O)NCCCn2ccnc2)cc1	-1	-4	-12	0	6
CCCCC(=O)N(C)c1c(CC)nc2c(OCC(N)=O)cccn12	x	x	x	x	6
c1ccc(-c2csc(Nc3ncccn3)n2)cc1	13	18	37	75*	16
Cc1ccc(Nc2cc(=O)oc3ccccc23)c(C)c1	-5	-4	-2	-2	8
O=C(Nc1cccc(NC(=O)c2ccc(Cl)cc2)n1)c1ccc(Cl)cc1	-8	0	-10	-2	13
Nc1[nH]n2c(=O)cc(-c3ccccc3)nc2c1N=Nc1ccccc1	1	-55	9	13	57*
NC(=O)c1ccccc1NC(=O)/C=C/c1ccccc1	22	-2	66*	40	-86
CCN(CC(=O)Nc1ccccc1C(F)(F)F)C(=O)CCc1c(C)[nH]c(=O)c(C#N)c1C	8	65*	-9	1	-64
N/C(=N/OCC(=O)Nc1cccc2ccccc12)c1nonc1N	-7	-1	-8	7	3
O=C(N/N=C1\CCCc2ccccc21)c1ccccc1Cl	-1	9	18	4	6
SMILES	SENP8 block-1	Platelet DG rel	SENP6 inh	SENP7 block	SENP8 block-2
Cc1cc(C)c(C#N)c(N2CCCC2)n1	-2	-5	-9	1	-233
CCOC(=O)[C@@H]1[C@H]2COc3cc(OC)ccc3[C@H]2N2C(=O)N(c3ccc(C)cc3)C(=O)[C@]12C	-3	x	0	3	-39
Clc1ccccc1OCc1nc(-c2ccccn2)no1	69*	6	86*	84*	26
Cc1cccc(NC(=O)CNC(=O)c2ccc3c(c2)OCO3)n1	-2	23	-3	-14	6
Cc1cc(C)c(S(=O)(=O)N2CCN(C(=O)N(C)C)CC2)c(C)c1	6	0	5	8	-5
COc1ccc(C=C2c3ccccc3C(=O)c3ccccc32)c(OC)c1	-9	5	-26	-1	26
Cc1cn([C@H]2C[C@H](O)[C@@H](CNC/C=C/c3ccccc3[N+](=O)[O-])O2)c(=O)[nH]c1=O	x	x	x	x	22
COc1ccccc1CNc1nc(Nc2cccc(-c3cnco3)c2)c2sccc2n1	x	x	x	x	i
Cc1ccc(S(=O)(=O)/N=C(\c2ccc(F)cc2)n2c(C)nc3ccccc32)cc1	5	52*	4	-2	28
Cc1ccc2nc(N(CCN(C)C)C(=O)C3CCN(S(=O)(=O)c4cccs4)CC3)sc2c1	x	x	x	x	24
CCc1ccc(/C=C\C(=O)N2CCc3ccccc3C2)cc1	47	16	61*	45	27
O=C1/C(=C/C=C/c2ccco2)SC(=S)N1c1ccc(O)cc1	4	8	-53	9	46*
CS/C(N)=N/N=C/c1ccc2c(c1)OCO2	20	6	25	50*	7
Cc1ccc(NC(=S)N2CCC(NC(=O)c3ccco3)CC2)cc1C	2	-2	0	1	16
COc1cccc2cc(-c3ccccc3)c(=O)oc12	66*	8	42	75*	-74
Cc1ccc(C(=O)NNC(=O)c2ccoc2C)s1	-8	x	-5	4	11
O=[N+]([O-])c1ccccc1NS(=O)(=O)c1ccccc1	x	x	x	x	13
Cc1ccc(CC(=O)Nc2ccc(C(=O)N3CCCCC3)cc2)cc1	-7	4	-14	10	5
CCCCn1c(N)c(N(CC(C)C)C(=O)CSCC(=O)Nc2ccc(C)cc2)c(=O)[nH]c1=O	2	x	-7	1	3
N#C/C(=N/Nc1ccccc1[N+](=O)[O-])C(N)=S	-11	1	-13	12	45*
O=C1/C(=C/c2cccs2)SC(=S)N1c1cccc(O)c1	-6	1	-22	-14	48*
O=C(Cn1cnc2c(cnn2-c2ccc(F)cc2)c1=O)OCc1ccccc1	-3	53*	-11	-3	30
C/C(=N\OC(=O)c1ccc(F)cc1)c1sc(-c2ccc(Cl)cc2)nc1C	-1	-1	-20	3	-413
Brc1ccc(-c2nnc(-c3cccc(Br)c3)o2)cc1	-13	5	-4	7	-1
C=CCN=c1scc(-c2ccco2)n1/N=C/c1ccc(O)c(O)c1O	-8	11	-10	-5	51*
COc1ccc(/C(C#N)=C/c2ccccn2)cc1	54*	9	64*	6	-281
Cc1cccc(N=Nc2c(C)[nH]n(C(N)=S)c2=O)c1C	65*	-1	77*	39	x

Bioassay records deposited in PubChem BioAssay by several laboratories.
